# Experimental data: PubChem BioAssay (NCI)
# Compounds without any hit were thinned out: in the full panel of roughly 83,000, 20% have a hit.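 Cell lines were cultured in 96-well plates, exposed to a single compound concentration, and assessed for percent growth 48 hours later.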 Calls of active or inactive are those of the source. The calls were made as follows: active = growth percent below 10; inactive = the rest.
# Test system: EKVX NSCLC
# Assay: NCI-60 one-dose screen, 48 h (100 = growth as untreated, 0 = no growth, -100 = all killed)
# Settings: 10 µM unless noted
row,SMILES,growth
1,C=C(C)[C@@H]1CC[C@]2(C(=O)N[C@H](CO)Cc3ccccc3)CC[C@]3(C)[C@H](CC[C@@H]4[C@@]5(C)CCCNC(C)(C)[C@@H]5CC[C@]43C)[C@@H]12,-84.1% (active)
2,O=C1c2cccc3c(-c4ccc5c(c4)ncn5C4CCCCC4)ccc(c23)C(=O)N1CCO,76.4% (inactive)
3,O=C(/C(=C\c1ccc([N+](=O)[O-])cc1)S(=O)Cc1ccc(F)cc1)c1ccc(F)cc1 (configuration not stated),84.2% (inactive)
4,NNC(=O)c1ccc(-n2nc(-c3ccccc3)c3ccccc32)cc1,63.4% (inactive)

# Test system: SN12C renal
# Assay: as above
# Settings: 10 µM unless noted
row,SMILES,growth
1,NC(=O)CSSCC(N)=O,108% (inactive)
2,C=C(C)[C@@H]1CC[C@]2(C(=O)N3CCN(C)CC3)CC[C@]3(C)[C@H](CC[C@@H]4[C@@]5(C)CC[C@H](O)C(C)(C)[C@@H]5CC[C@]43C)[C@@H]12,-74.2% (active)
3,O=C1Nc2cc(Cl)ccc2/C1=C\c1c(-c2ccc(F)cc2)nc2ccccn12,19.1% (inactive)
4,CCc1ccc(-c2cn3ccnc3c(-c3ccc4ncn(Cc5ccccc5)c4c3)n2)cc1,77.5% (inactive)
5,CCOC(=O)c1cc(C(=O)c2ccc(OC)c(OC)c2)n2ccc(/C=C/c3cc[n+](CC(=O)c4ccc(OC)c(OC)c4)cc3)cc12,86.8% (inactive)
6,COc1cc(/C=C\c2cc(OC)c(OC)c(OC)c2)cc(NC(=O)/C=C/c2cc(OC)c(OC)c(OC)c2)c1OC,66.9% (inactive)
7,CN1C(N2CCN(S(=O)(=O)c3ccccc3)CC2)=NS(=O)(=O)c2ccccc21,90.7% (inactive)
8,O=C1Nc2ccccc2/C1=C\c1c(-c2ccc(F)cc2)nc2ccccn12,82.5% (inactive)
9,OCc1cnc2ccccc2c1NC1CCCCCC1,93.8% (inactive)
10,Oc1c(Cl)cc(Cl)c(Cl)c1CNCCNCc1c(O)c(Cl)cc(Cl)c1Cl,36.2% (inactive)
11,CN1[C@@H]2CC[C@H]1/C(=C\c1ccccc1)C(=O)/C2=C/c1ccccc1,36.8% (inactive)
12,O=C1c2c(c3c4cccc(F)c4[nH]c3c3ccc4ccccc4c23)C(=O)N1O,41.5% (inactive)
13,CN(C)CCC(=O)c1ccc([N+](=O)[O-])cc1,99.1% (inactive)
14,Cc1ccc(-c2nc3ccccn3c2/C=C2/C(=O)Nc3cc(Cl)ccc32)cc1,77.5% (inactive)
15,CC(=O)[C@@H]1CC[C@]2(C(N)=O)CC[C@]3(C)[C@H](CC[C@@H]4[C@@]5(C)CCCNC(C)(C)[C@@H]5CC[C@]43C)[C@@H]12,86.5% (inactive)
16,CC(C)N1C(=O)S/C(=C2/SC(=O)N(C(C)C)C2=O)C1=O,94.8% (inactive)
17,NS(=O)(=O)c1ccc(CCN2C(=O)C3C(C2=O)C2(Cl)C(Cl)=C(Cl)C3(Cl)C2(Cl)Cl)cc1 (configuration not stated),99.9% (inactive)
18,Nc1c(S(=O)(=O)O)cc2c3c(cccc13)C(=O)OC2=O,98.9% (inactive)
19,O=C(CCN1CCCC1)c1ccc([N+](=O)[O-])cc1,106% (inactive)

row,SMILES,growth
1,O=C1Nc2ccc(F)cc2/C1=C\c1c(-c2ccccc2)nc2ccccn12,80.4% (inactive)
2,O=Cc1ccc(-c2cn3ccnc3c(-c3ccc4ncn(Cc5ccccc5)c4c3)n2)cc1,79.3% (inactive)
3,N#C/C(=C\c1ccc(C(F)(F)F)cc1)c1cc2ccccc2[nH]1,99.2% (inactive)
4,O=C1c2cccc3c(-c4ccc5c(c4)ncn5C4CCCCC4)ccc(c23)C(=O)N1c1nc2ccccc2s1,83.7% (inactive)
5,Cc1cccc(-c2cn3ccnc3c(-c3ccc4ncn(Cc5ccccc5)c4c3)n2)c1,95.3% (inactive)
6,CCOC(=O)C1=C(CCl)NC(=O)NC1c1ccc2c(c1)OCO2 (configuration not stated),20.1% (inactive)
7,CCCN1[C@@H]2CC[C@H]1/C(=C\c1ccc(OC)c(OC)c1)C(=O)/C2=C/c1ccc(OC)c(OC)c1,49.9% (inactive)
8,COc1ccc(C(=O)C2C(C#N)C(C#N)C3c4ccccc4C=CN23)cc1 (configuration not stated),80.9% (inactive)
9,O=C(C[n+]1cccc2ccccc21)c1ccc(O)c(O)c1,72.4% (inactive)
10,COc1ccc(C(=O)c2nc3ccccc3n2CC(=O)c2ccc(F)cc2)cc1,92.7% (inactive)
11,CC(=O)[C@@H]1CC[C@]2(CO)CC[C@]3(C)[C@H](CC[C@@H]4[C@@]5(C)CCCNC(C)(C)[C@@H]5CC[C@]43C)[C@@H]12,91.2% (inactive)
12,NS(=O)(=O)c1ccc(CCN2C(=O)C=CC2=O)cc1,110% (inactive)
13,Nc1ccccc1NC(=O)c1ccc(-n2nc(-c3ccccc3)c3ccccc32)cc1,52.3% (inactive)
14,N#CC1C(C#N)C2c3ccccc3C=CN2C1C(=O)c1ccc(Br)cc1 (configuration not stated),88.6% (inactive)
15,O=C(CNCCN1CCOCC1)N1c2cccc3cccc(c23)N(C(=O)CNCCN2CCOCC2)C1c1cn(-c2ccccc2)nc1-c1cccc([N+](=O)[O-])c1,79.4% (inactive)
16,C=C(C)[C@@H]1CC[C@]2(C(=O)N[C@H](CO)Cc3ccccc3)CC[C@]3(C)[C@H](CC[C@@H]4[C@@]5(C)CCCNC(C)(C)[C@@H]5CC[C@]43C)[C@@H]12,-83.3% (active)
17,O=C1c2cccc3c(-c4ccc5c(c4)ncn5C4CCCCC4)ccc(c23)C(=O)N1CCO,93.8% (inactive)
18,O=C(/C(=C\c1ccc([N+](=O)[O-])cc1)S(=O)Cc1ccc(F)cc1)c1ccc(F)cc1 (configuration not stated),-43.7% (active)
19,NNC(=O)c1ccc(-n2nc(-c3ccccc3)c3ccccc32)cc1,75.1% (inactive)
